# In the supplement of paper PMC10338343:
# ± gives the standard deviation.
# Tested on: MILI (PIWIL2) piRISC loaded with piRNA #1 (26 nt)
# Assay: pre-steady-state target cleavage rate (min^-1); guide: piRNA #1 5'p-UGAGGUAGUAGGUUGUAUAGUAUCCA; MIWI and MILI are mouse PIWI proteins and EfPiwi is from a freshwater sponge; tags in brackets are library labels; higher = faster piRNA-guided slicing of the target
# Conditions: auxiliary factor: 500 nM mouse GTSF1
# Outline: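 Using HEPES–potassium acetate buffer at 33 °C, 1 nM active affinity-purified piRISC with a single synthetic guide was mixed with 0.1 nM transcribed, DNA-blocked target RNA library for 0–8 or 0–960 min, with or without 500 nM GTSF1 partner protein. Uncleaved targets were sequenced and normalised to depth and to weakly complementary targets, and three trials were pooled with k3 capped at 0.0001 min^-1. A burst-and-steady-state fit gave the pre-steady-state cleavage rate.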
row,Sequence,pre-steady-state target cleavage rate
1,GGAGACCUAUGUAUAGUUCCUACUACCUCA,0.00602 ± 0.0021
2,GGAGACCUAUGAAUACAUCCUACUACCUCA,0.012 ± 0.0031
3,GGAGAGGAUACUAUACAAGGAACUACCUCA,0.00442 ± 0.002
4,GGAGACCUAUGAAUACAACCUACUACCCUCA,0.00533 ± 0.0019
5,GGAGACCUAUGAUAUGAACCUACUUACCUCA,< 0.0001
6,GGAGACCUAUGAUAUGUUCCUACUACCUCU [g2:g12:cont:t1U],< 0.0001
7,GGAGUGGAAUGUAUACAACCUACUACCUCA,0.0864 ± 0.0076
8,GGAGACCUAUCUAUACAACCUACUAACCUCA,0.143 ± 0.014
9,GGAGAGGAUACUAUAGAACGUACUACCUCA,0.00602 ± 0.0021
10,GGAGACCUAUGAUAUCACCUACUACCUCA,0.00625 ± 0.0026
11,GGAGACCUAACUAUACAAUCUACUACCUCA,0.0713 ± 0.012
12,GGAGACCUUACUUUACAACCUACUACCACA,0.14 ± 0.018
13,GGAGACCUAUGAAUACAUCCUACAACCUCA,0.0119 ± 0.0025
14,GGAGACCUAUCUAUACUACCUAGUACCUCA,0.0113 ± 0.0036
15,GGAGACGAUACUAUACAACCUACUACGACA,0.131 ± 0.022
16,GGAGACCUAUGUAUACAACCUACUACCCUCA,0.0911 ± 0.011
17,GGAGACGAUACUUUACAACCUACUACCACA,0.2 ± 0.025
18,GGAGACCUAUCUAAACUACCUACUACCUCA,0.051 ± 0.012
19,GGAGACCUAUGUAUAGAACCUACUACGUCA,0.015 ± 0.0034
20,GGAGACCUAUCUAUACAACCUACGUACCUCA,0.0605 ± 0.012

row,Sequence,pre-steady-state target cleavage rate
1,GGAGACCUAUGUAUUCAACCUUCUACCUCA,0.00294 ± 0.0026
2,GGAGACCUUACUAUACAACCUACUUCGUCA,0.0614 ± 0.015
3,GGAGACCAUACUAUUCAACCUAGUACCUCA,0.0559 ± 0.011
4,GGAGACCUAUGAUUACAAGCUACUACCUGA,0.0183 ± 0.0056
5,GGAGACCUAUGAUUACUACCUACUUCCUCA,0.00322 ± 0.0022
6,GGAGACCUAUGUAUAGAACGUACUACCUCA,0.00362 ± 0.0018
7,GGAGACCUAUGUAUACAACCUACUACGCUCA,0.0944 ± 0.013
8,GGAGACCUAUGAUAACUUGCUACUACCUCA,< 0.0001
9,GGAGAGAGAUACUAUACAACCUACUACCUCA,0.201 ± 0.013
10,GGAGACCUAUGAUUACAUCCUACUAGCUCA,0.00651 ± 0.0025
11,GGAGAGGUUACUAUACAACCUACUACGUCA,0.011 ± 0.0037
12,GGAGACCUAUGUAUUCUACCUACUACCUCA,0.0111 ± 0.0026
13,GGAGAGGAUACUAUAAAACCUACUACCUCA,0.181 ± 0.013
14,GGAGACCUAUGAUAACAAGCUACAACCUCA,0.0095 ± 0.0029
15,GGAGACCUAUCUAUUCAACCUACUUCCUCA,0.0412 ± 0.0086
16,GGAGACCAUACAAUACAACCUUCUACCUCA,0.012 ± 0.0035
17,GGAGACCUAUGAUUACAACCUACCUACCUCA,0.00646 ± 0.0028
18,GGAGACCUAUCUAAACAUCCUACUACCUCA,0.116 ± 0.015
19,GGAGACCUAUGAUAUCAAGCUACUACCACA,0.00606 ± 0.0028
20,GGAGACCUAAGUAUAGAACCUACUACCUCA,0.0747 ± 0.013
